According to PubChem BioAssay AID454 (Sanford-Burnham Center for Chemical Genomics, 2006):
The whole screen tested about 10,000 compounds, of which about 25 (0.2%) were called active. Many of the other results were omitted from the sample, so actives are more common in it than they were. A number with no mark means an inactive call.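 How the source made its calls: active means compound among top-ranked inhibitors of TNF-induced VCAM-1 adhesion protein staining, with the hit upheld by image or statistical review; inactive means the rest, including hits rejected on review.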

Assay: inhibitors of TNFa-induced VCAM-1 surface display, cell-based, plate reader, pooled HUVEC, TNFa stimulus (AID 454)
Details: HUVEC TNFa-induced VCAM-1 surface immunofluorescence; active compounds read high,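 compound tested at 5 µM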

| SMILES | inhibition |
| --- | --- |
| c1cc2c(cc1Nc1nc(-c3ccc4c(c3)OCO4)cs1)OCCO2 | inactive |
| CCC1CCCCN1S(=O)(=O)c1ccc(C(=O)Nc2nnc(-c3cccs3)o2)cc1 (centres undefined) | inactive |
| Cc1cc(C)n2nc[n+](C)c2n1 | inactive |
| CCN(CC)C(=O)c1ccc(O)c(OC)c1 | inactive |
| O=C1c2ccccc2C(Nc2ccc(F)c(Cl)c2)N1Cc1ccco1 (centres undefined) | inactive |
| Clc1ccc(OCc2nnc(SCCN3CCCCC3)n2Cc2ccco2)cc1 | 82.9% (active) |
| O=C(O)c1[nH]c2ccc(Cl)cc2c1CC(=O)N1CCN(C(=O)c2ccco2)CC1 | inactive |
| CCN(CC)CCOC(=O)c1c(C)oc2ccc(O)cc12 | inactive |
| CC1CCN(C(=O)CN2C(=O)C(C)(C)Oc3ccc(C(=O)NC4CCCC4)cc32)CC1 | inactive |
| COC(=O)C1=C(C)NC(=O)C1(NC(=O)c1cccnc1)C(F)(F)F (centres undefined) | inactive |
| CCOc1ccc2[nH]c(=O)c(C(c3nnnn3CC3CCCO3)N3CCc4ccccc4C3)cc2c1 (centres undefined) | inactive |
| COc1ccc(CCNc2nc(N3CCOCC3)nc(N3CCOCC3)n2)cc1OC | inactive |
| Cc1c(C)c2ccc(OC3CCCCC3=O)cc2oc1=O (centres undefined) | inactive |
| COc1ccc(-c2cc(C(=O)NCc3ccc(Cl)cc3)no2)cc1OC | inactive |
| O=C(Cn1cnc2ccccc2c1=O)NCCC(=O)N1CCN(c2ccccc2)CC1 | inactive |
| O=C(Cn1cc2c(n1)CCCCC2)N1CCc2ccccc21 | inactive |
| Cc1ccccc1-c1nc(CN2CCC(C(=O)NCc3cccnc3)CC2)c(C)o1 | inactive |
| Cc1cc(C)nc(SC2=CS(=O)(=O)c3ccccc32)n1 | 91% (active) |
| CS(=O)(=O)N1CCCC(C(=O)NCc2ccccc2Cl)C1 (centres undefined) | inactive |
| Cc1nnc(SCC(=O)N2c3ccccc3CC2C)s1 (centres undefined) | inactive |
| Cn1nc(-c2ccc(N3CCCCC3)c(NC(=O)c3ccco3)c2)c2ccccc2c1=O | 83.4% (active) |
| S=c1[nH]nc(-c2ccco2)n1-c1cccc2ccccc12 | inactive |
| COc1ccc2nc(CC(C)(C)CC(=O)O)c[n+]([O-])c2c1 | inactive |
| CC1=CCC2C(=O)N(c3nc(C)cc(C)n3)C(=O)C2C1 (centres undefined) | inactive |
| OCCn1c(-c2ccc3c(c2)OCO3)csc1=Nc1ccccc1 | inactive |
| O=C(NC1CC1)c1cccc(Nc2ccc(-c3ccc4c(c3)OCCO4)nn2)c1 | inactive |

| SMILES | inhibition |
| --- | --- |
| Cc1ccc(C)c2[nH]c(=O)c(CCNC(=O)c3ccc(S(=O)(=O)N(C)C)cc3)cc12 | inactive |
| C1=CC2CC1CC2CN1CCN(c2ccccc2)CC1 (centres undefined) | inactive |
| CC(C)n1c(=NC(=O)c2ccco2)c(C#N)cc2c(=O)n3ccccc3cc21 | 78.8% (active) |
| O=C(COC(=O)c1ccco1)NCc1cccs1 | inactive |
| CCc1ccc2[nH]c(=O)c(C(c3nnnn3CC3CCCO3)N3CCCc4ccccc43)cc2c1 (centres undefined) | 93.2% (active) |
| O=S(=O)(Nn1cnnc1)c1ccccc1Cl | inactive |
| COc1cccc(-c2nc(CS(=O)(=O)CC(=O)N3CCN(c4ccccn4)CC3)c(C)o2)c1 | inactive |
| Cn1c(=O)c2c(nc(NCCCO)n2CCc2ccccc2)n(C)c1=O | inactive |
| COCC(C)NC(=O)CCS(=O)(=O)c1nc(-c2ccc(OC)cc2)cc(C(F)(F)F)n1 (centres undefined) | 91.4% (active) |
| CC(=O)N1CCN(S(=O)(=O)c2cccc(C(=O)Nc3ccc4c(c3)CCC4)c2)CC1 | inactive |
| CCOc1cc2[nH]c(=S)n(CC3CCCO3)c(=O)c2cc1OCC (centres undefined) | inactive |
| Cc1ccc(-c2nc3cnccn3c2Nc2ccc3c(c2)OCO3)o1 | inactive |
| C/C(NC1CCCC1)=C(/C#N)C(N)=O | inactive |
| CSc1ncc(Cl)c(C(=O)Nc2ccc(S(=O)(=O)N3CCOCC3)cc2)n1 | inactive |
| CCOc1ccc(NC(=O)CN2CCN(CC(=O)c3ccc(OCC)cc3)CC2)cc1 | inactive |
| COc1ccc(S(=O)(=O)N2CN(Cc3ccco3)c3nc4ccccc4nc32)cc1 | inactive |
| CCC(C)(C(=O)NC1CCCCC1)N(Cc1ccco1)C(=O)c1cnccn1 (centres undefined) | inactive |
| Cc1cc(C)nc(NC(=O)c2ccc(OC(C)C)cc2)n1 | inactive |
| COc1ccc(OC)c(C2C(C(=O)Nc3cccnc3)=C(C)NC3=C2C(=O)CCC3)c1 (centres undefined) | inactive |
| CCOC(=O)c1ccc(NC(=O)CSCc2ccco2)cc1 | inactive |
| CCOc1cccc(Oc2ccc(C(F)(F)F)cn2)c1 | inactive |
| CCC(C(=O)NC(C)CCc1ccco1)n1nc(C)n2c(cc3occc32)c1=O (centres undefined) | inactive |
| O=S1(=O)C=C(Sc2nc3ccccc3s2)c2ccccc21 | 110% |
| Cc1nnc(NC(=O)C2CCCO2)s1 (centres undefined) | inactive |
| O=C(NCC1CCCO1)c1ccc(C(=O)NCC2CCCO2)cc1 (centres undefined) | inactive |
| Cn1c(=O)[nH]c(=O)c2[nH]c(CN3CCN(C(=O)c4ccco4)CC3)nc21 | inactive |

| SMILES | inhibition |
| --- | --- |
| CC(=O)[C@H]1CC[C@H]2[C@@H]3CCC4=CC(=O)CC[C@]4(C)[C@H]3CC[C@]12C | 96.7% (active) |
| Cc1ccc2nc(NC(=O)Cn3cc4c(n3)CCCCC4)sc2c1 | inactive |
| COc1ccc(N2CCN(c3ncnc4c3cnn4-c3ccc(C)cc3C)CC2)cc1 | inactive |
| Cn1c(=O)cc(OCCCC(=O)Nc2ccc3c(c2)OCCO3)c2ccccc21 | inactive |
| COc1cc(C2Nc3cccc4cccc(c34)N2)cc(OC)c1O | 73.4% (active) |
| O=C(Nc1ccc2c(c1)OCCO2)C1CCCN1S(=O)(=O)c1cccc2cccnc12 (centres undefined) | inactive |
| COc1ccc(C2CC(c3ccc(Cl)cc3Cl)n3nc(N)nc3N2)cc1 (centres undefined) | inactive |
| Cc1cc(NC(=O)CSc2nnc(COc3cccc(C)c3C)n2Cc2ccco2)no1 | inactive |
| CCCCNC(=O)OC(C)CNC(=O)Oc1cccc(C)c1 (centres undefined) | inactive |
| COc1cc(/C=C/C(=O)CC(=O)/C=C/c2ccc(O)c(OC)c2)ccc1O | 85.5% (active) |
| O=C(CN(Cc1ccc(F)cc1)C(=O)Cn1nnc2ccccc21)NCC1CCCO1 (centres undefined) | inactive |
| Cn1c(C(=O)NCCN2CCN(c3ccccc3F)CC2)cc2c(=O)n(C)c3ccccc3c21 | inactive |
| COc1ccc(C(=O)Cn2c(N3CCCCC3)nc3c2c(=O)n(C)c(=O)n3C)cc1OC | inactive |
| CCOc1cc(-c2nc3ccccn3c2NCC2CCCO2)ccc1O (centres undefined) | inactive |
| CCC1CCCCN1S(=O)(=O)c1ccc(C(=O)Nc2nnc(-c3ccccc3Cl)o2)cc1 (centres undefined) | inactive |
| CS(=O)(=O)c1ncc(Cl)c(C(=O)Nc2ccc(N3CCOCC3)cc2)n1 | 97.8% (active) |
| Cc1nnc(SC(=O)N2c3ccccc3Sc3ccccc32)s1 | 92.2% (active) |
| Cc1ccc2nc(C3CCN(CC(=O)N4CCCCCC4)CC3)[nH]c2c1 | inactive |
| O=C(CN(c1ccc(F)cc1)S(=O)(=O)c1ccc2c(c1)OCCO2)Nc1cccnc1 | inactive |
| CCOC(=O)c1ccccc1NC1CC(=O)N(c2ccccc2C)C1=O (centres undefined) | inactive |
| COc1ccc(CNc2oc(-c3cccc4ccccc34)nc2C#N)cc1 | inactive |
| CCN1CCN(C(c2ccc(F)cc2)c2nnnn2Cc2cccs2)CC1 (centres undefined) | inactive |
| CCCc1cc(Nc2cccc(OC)c2)n2ncnc2n1 | inactive |
| CSc1ccc(Cn2nnc(C(=O)NCc3ccccc3)c2N)cc1 | inactive |
| Oc1c(C(c2ccccc2)N2CCc3ccccc3C2)sc2ncnn12 (centres undefined) | inactive |
| Cc1ccc(SC(C)c2nc(-c3ccccc3)no2)cc1 (centres undefined) | inactive |

| SMILES | inhibition |
| --- | --- |
| Cc1cccn2c(=O)c3cc(C#N)c(=NC(=O)c4ccncc4)n(Cc4ccco4)c3nc12 | inactive |
| Cc1cc(-n2c(C)cc(C(=O)CSc3nnnn3-c3ccc(Cl)cc3)c2C)no1 | inactive |
| Cn1cccc1Cc1nnc(SCC(=O)N2CCOCC2)n1-c1ccc(F)cc1 | inactive |
| COC(=O)c1sc(NC(=O)COc2ccccc2OC)nc1C | inactive |
| COc1ccc(-c2cc(C(F)(F)F)nc(SCCC(=O)N3CCOCC3)n2)cc1 | inactive |
| CC1CCCN(S(=O)(=O)c2ccc(C(=O)Nc3nnc(-c4ccccc4Cl)o3)cc2)C1 (centres undefined) | 77.1% (active) |
| CCCCn1nnnc1SCC(=O)N1CCN(C(=O)c2ccco2)CC1 | inactive |
| COCCCNC(=O)CCn1c(=O)c2ccccc2n(CC(=O)Nc2ccc(C)cc2C)c1=O | inactive |
| Cn1c(=O)c2c(nc(SCC(=O)NCc3ccc4c(c3)OCO4)n2Cc2ccccc2)n(C)c1=O | inactive |
| CCOC(=O)c1sc(NS(=O)(=O)c2ccc(NC(C)=O)cc2)nc1C | inactive |
| CCc1nc(C)c(C#N)c2cc(OC)c(OC)cc12 | inactive |
| O=c1nc(N2CCCC2)nc(Nc2ccccc2)[nH]1 | inactive |
| CCc1oc2ccccc2c1C(=O)c1cc(Br)c(O)c(Br)c1 | inactive |
| O=c1[nH]c2sc3c(c2c2nncn12)CCCC3 | inactive |
| Nc1nc(SCc2ccc(Cl)cc2Cl)n[nH]1 | inactive |
| COc1cccc(NC(=O)N2CCC(N3CCCCC3)CC2)c1 | inactive |
| CCCC(=O)Nc1cccc(NC(=O)CN2CCN(c3ccccc3OC)CC2)c1 | inactive |
| Clc1cccc(-c2nnc3sc(-c4ccccc4)nn23)c1 | inactive |
| COCCn1c(COc2ccc(Cl)cc2)nnc1SCC(N)=O | inactive |
| COc1ccc(C(=O)Cn2nnc(-c3cccs3)n2)cc1 | inactive |
| N/C(Cn1nnc(-c2ccccc2)n1)=N\O | inactive |
| CCOC(=O)C(C(C)=O)c1nc(C)nc2c1nnn2Cc1ccccc1Cl (centres undefined) | inactive |
| Clc1ccc(Cl)c(-c2nn3c(Cn4cnc5ccccc54)nnc3s2)c1 | inactive |
| CC1=C(C(N)=O)C(c2ccc(Cl)cc2Cl)n2ncnc2N1 (centres undefined) | inactive |
| Cc1cc(C)nc(SCc2nnc(SCc3ccccc3Cl)o2)n1 | inactive |
| CCOC(=O)c1cccc(NC(=O)CSc2nc3cccnc3n2C)c1 | inactive |
